# Compound activity (PubChem)
# HEK293 cAMP ctrl: raises cAMP in parental HEK293 cells, TSHR agonist counter-screen; parental HEK293 CNG cAMP sensor, membrane potential fluorescence; Potency, µM (series often up to 57.1 µM), most hits filed as activators; actives 2.5% (n = 73,000); AID 938; note: nearly all actives have a fitted effect of over 55% in size
#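 Parental HEK 293 cells stably expressing a modified CNG channel (no TSHR) report cAMP rise as membrane depolarization. Membrane potential dye with 100 uM RO 20-1724 was loaded for 60 min at room temperature, then compound added for 30 min; fluorescence read at 590 nm.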
# 15-hLO inh: 15-hLO (ALOX15) enzyme inhibition; P16050; purified 15hLO-1, xylenol orange hydroperoxide absorbance; Potency, µM (titrated, usually from 57.1 µM), hits mostly inhibitors; actives 1.4% (n = 74,000); AID 887; note: nearly all actives have a fitted effect of over 55% in size
#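 Quantitative HTS in 25 mM Hepes pH 7.5 containing 0.01% Triton X-100: human 15hLO-1 at 40 nM, arachidonic acid at 50 uM, 6 min turnover. Product quantified via ferrous oxidation/xylenol orange, 573:405 nm absorbance ratio.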
# Tau fil binding: binders of human tau filaments. AID 596. recombinant tau filaments, thioflavin S fluorescence, 15 h; filaments grown with octadecylsulfate alongside compound. Potency, µM (titrated, usually from 57.1 µM). actives 2% (n = 71,000);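 note: actives lower thioflavin S fluorescence by blocking filaments or displacing dye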
#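 Recombinant tau protein (human, 1 uM final) plus 30 uM ODS in HEPES pH 7.4 with NaCl, DTT and thioflavine S. Compound present from the start; fluorescence at 510 nm after 15 h, 37 C.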
# TSHR agonist: agonists of human thyroid stimulating hormone receptor. actives 0.48% (n = 73,000). HEK293-CNG-TSHR cells (CNG channel as cAMP sensor), membrane potential dye, cAMP. Potency, µM (doses to about 57.1 µM), usual class: activators. AID 926. P16473; active = well fitted activation curve with a large enough effect in the main read-out, with a control signal flat, not every such curve was filed as active; inconclusive = small, poorly fitted or top-dose-only effect, or a change in a side signal; inactive = no such curve, though single readings can be large or run the other way; reference of the percent scale not stated here;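 note: the control signal comes from parental cells without the receptor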
#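 cAMP rise detected as CNG-channel membrane depolarization by fluorescent dye (emission 590 nm), 30 min after compound, following 60 min dye loading containing 100 uM RO 20-1724 at room temperature. Cells: TSHR/CNG HEK 293, with parental CNG HEK 293 as control.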
# Bst PK mod: alters activity of Bacillus stearothermophilus pyruvate kinase. actives 1.2% (n = 51,000). purified pyruvate kinase, luminescence ATP production; ribose 5-phosphate activator present at AC10. Potency, µM. AID 361; in the data active = potency below about 11 µM; inconclusive = mostly about 12 µM to 25 µM;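 the screen sought inhibitors and activators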
# Luciferase inh: inhibitors of firefly luciferase | purified firefly luciferase, luminescence, 8 min | actives 2.2% (n = 72,000) | Potency, µM (top dose mostly 57.1 µM), most hits filed as inhibitors | P08659; note: nearly all actives have a fitted effect of over 40% in size
#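 Inhibition of light generation by firefly luciferase from ATP and luciferin was profiled with concentration-response curves per sample, ATP held at 10 uM within the enzyme's linear range. Plates were read by luminescence after an 8-minute ambient incubation.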
# Numbers stand for hits; i = inactive; ? = inconclusive; nt = not tested or not shown; [ ] = remark or other dose. Rows were chosen to be rich in hits. Some 7.8% of all compounds tested hit in one or more screens of this group. Unless noted, calls come from the whole dose curve; as a rule, active = well fitted curve in the direction sought with a large enough effect; inconclusive = small, poorly fitted or top-dose-only effect, or another doubt; inactive = no such curve, though single readings can be large; an effect the other way counts as inactive or inconclusive.
SMILES,HEK293 cAMP ctrl,15-hLO inh,Tau fil binding,TSHR agonist,Bst PK mod,Luciferase inh
O=C(O)CCC(=O)c1ccc(-c2ccccc2)cc1,i,i,i,i,nt,i
Cc1cc(C(=O)Nc2ccccn2)cs1,i,i,i,i,nt,13µM
COc1ccc(C(=O)N2CCC3(CC2)CN(Cc2ccc(C#N)cc2)C3)cc1,i,i,i,i,nt,i[11.4 µM]
O=C(CN1CCOc2ccccc21)NC1CCCCCCC1,i,i,?,nt,nt,i
Clc1ccc(-n2nnnc2-c2ccccc2)cc1,i,i,i,i,i,i
CN(C)c1ncc2nc(-c3cc(F)cc(F)c3)c(=O)n(C[C@H]3CCCO3)c2n1,?,i,i,?,nt,i[11.4 µM]
CCN(CC)S(=O)(=O)c1cc(C(=O)NC2CCCCC2)ccc1C,?,i[11.4 µM],i[11.4 µM],?,nt,13µM
COc1ccc(C(C)=O)cc1COC(=O)c1cccc(N(C)C)c1,?,i,i,?,i,i
COC(=O)c1cc(CSc2nnc(-c3ccccc3)c(-c3ccccc3)n2)oc1C,i,i,16µM,i,i,i
Cc1nc2ncnn2c(Nc2ccc3c(c2)OCO3)c1Cc1ccccc1,25µM,i,i,?,i,i
O=C(COC(=O)c1ccco1)Nc1ccc2c(c1)OCCO2,i,i,i,i,?,10µM
COc1ccc2[nH]cc(CCNc3ccnc(-c4ccccc4Cl)n3)c2c1,i,i,i,i,nt,i[2.29 µM]
CN(C)c1ccc(NC(=O)c2sc(SCC(=O)Nc3nccs3)nc2N)cc1,nt,nt,nt,nt,10,4µM
O=C1NC(=O)c2cc([N+](=O)[O-])ccc21,i,i,i,i,nt,nt
CCOc1ccccc1O[C@@H](c1ccccc1)[C@@H]1CNCCO1,i,i,31.6µM,i,nt,i
O=C1c2ccccc2N2C(=O)c3ccccc3C2N1Cc1ccco1 (stereo not drawn),25µM,i,i,?,nt,i
COC(=O)[C@@]1(Cc2ccc(F)cc2)[C@H]2c3cc(C(=O)N4CCCC4)n(Cc4ccc(C)o4)c3C[C@H]2CN1C(=O)c1ccccc1,32µM,nt,i,?,nt,nt
CCC(c1nnnn1CCc1ccccc1)N(Cc1ccco1)Cc1cc2cccc(C)c2[nH]c1=O (stereo not drawn),16µM,i,i,?,i,i
O=C(O)c1cccc(COc2ccccc2Cl)c1,i,i,i,i,6.7,6.3µM
c1csc(CSc2nc3ccccc3s2)c1,i,i,i,i,i,i
COc1ccccc1NS(=O)(=O)c1cccc2cccnc12,i,i,i,i,nt,i
Cc1cc(C)nc(Nc2nc3ccccc3[nH]2)n1,i,i,i,i,i,i
O=C1[C@H]2[C@H]3[C@H](O)[C@H](O)C/C(=N/OC[C@@H](O)COCc4ccco4)[C@@H]3CC[C@@H]2C(=O)N1C1CCCCC1,i[11.4 µM],i[11.4 µM],nt,i[11.4 µM],nt,i[11.4 µM]
COc1cccc(Cn2c(=O)c(-c3cccc(F)c3)nc3cncnc32)c1,i,i,12.6µM,i,nt,i[11.4 µM]
CCOC(=O)CSc1nc2c(sc3ccccc32)c(=O)n1CCCN1CCOCC1,13µM,i,i,?,i,i
SMILES,HEK293 cAMP ctrl,15-hLO inh,Tau fil binding,TSHR agonist,Bst PK mod,Luciferase inh
CC(=O)Nc1nc(C)nc(-c2ccccc2OC(C)=O)n1,i,i,i,i,nt,i
O=c1cc(C(F)F)oc2c1ccc1ccccc12,i,13µM,i,i,nt,i
C=C1CC[C@H]2C(C)(C)[C@H](O)CC[C@]2(C)[C@@H]1COc1ccc2ccc(=O)oc2c1,?,nt,?,?,nt,i[11.4 µM]
CN(C)C=Nc1ccc2nn(-c3ccccc3)nc2c1,i,i,nt,i,nt,nt
CCCN(CC1CC1)c1nc(C)nc(Nc2c(Cl)cc(Cl)cc2Cl)c1Cl,?,i,i,?,nt,?
CCn1c2ccccc2c2cc(NC(=O)N3CCOCC3)ccc21,i,i,i,i,nt,i
